From PubChem BioAssay
Most compounds without a hit are left out; they make up all but 15% or so of the library.
ELG1 repair inh: inhibitors of ELG1-dependent DNA repair in HEK293T cells; HEK293T ELG1-luciferase reporter, luminescence, 16 h; DNA damage induced by 5-fluorouridine; Potency, µM (doses to about 46.1 µM), for inactives: at the highest dose activity change, negative = inhibition, actives largely listed as inhibitors; 330,000 tested, 2.3% active; further: nearly all actives have a fitted effect of over 55% in size
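Luminescence from the luciferase reporter, measured 30 min after ONE-Glo reagent at room temperature, was the read-out. Beforehand, 2,000 cells per well were exposed for 16 hr at 37 °C to 5-fluorouridine together with compound or vehicle.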
VP16 counter: inhibits Gal4-VP16 luciferase reporter, ROR gamma counter-screen; Drosophila S2 Gal4-VP16 UAS-luciferase, luminescence, 20 h; Potency, µM (highest dose often 53.6 µM), for inactives: at the highest dose activity, negative = inhibition, hits mostly inhibitors; 310,000 tested, 3.5% active; AID 2546;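 further: Gal4-VP16 expression switched on by copper sulfate through the metallothionein promoter; nearly all actives have a fitted effect of over 50% in size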
RORg inh: inhibitors of mouse ROR gamma transcriptional activity; Drosophila S2 Gal4-RORgamma UAS-luciferase reporter, 20 h; Potency, µM (top dose mostly 53.6 µM), for inactives: top-dose activity change, negative = inhibition, hits mostly inhibitors; 310,000 tested, 5.4% active; further: nearly all actives have a fitted effect of over 60% in size
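Using a luciferase readout, inhibitors were identified by reduced reporter activity in Drosophila cells coexpressing a copper-inducible Gal4–ROR gamma fusion and UAS-driven Photinus luciferase, incubated 20 hr after 700 uM copper sulfate.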
TDP1 cell CPT: growth inhibition of DT40 Tdp1-/-;hTDP1 cells with camptothecin (screen for TDP1 inhibitors). chicken DT40 Tdp1-/-;hTDP1 cells + 20 nM CPT, ATP luminescence, 48 h. Potency, µM (top dose mostly 46.2 µM), for the others: at the highest dose activity change, negative = growth inhibition, hits mostly inhibitors. 420,000 tested, 12% active. AID 686979; further: nearly all actives have a fitted effect of over 55% in size
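Cell growth measured by CellTiter-Glo luminescence after a minimum 48 h, 37 C compound exposure with 20 nM CPT in Tdp1-knockout DT40 cells stably expressing hTDP1, seeded 400/well; qHTS titration format.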
12-LOX inh: ALOX12 (human) lipoxygenase inhibition; P18054; purified 12hLO, xylenol orange hydroperoxide absorbance; Potency, µM (titrated, usually from 108 µM), for the others: at the highest dose activity change, negative = inhibition, most hits filed as inhibitors; 580,000 tested, 1.1% active; AID 1671190
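Purified human 12hLO at 150 nM in 25 mM Hepes, 0.01% Triton X-100, pH 7.0, preincubated 15 min at room temperature with compound. Reaction started with 40 uM arachidonic acid, 30 min at room temperature. Hydroperoxide measured by Fe-xylenol orange, 573/405 nm absorbance ratio.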
TDP1 cell noCPT: qHTS for Inhibitors of human tyrosyl-DNA phosphodiesterase 1 (TDP1): qHTS in cells in absence of CPT; DT40 Tdp1-/- hTDP1 cells, no CPT, ATP luminescence, 48 h; Potency, µM (highest dose often 46.2 µM), for the others: at the top dose activity change, negative = growth inhibition, most hits filed as inhibitors; 420,000 tested, 15% active; AID 686978, 2013; further: nearly all actives have a fitted effect of over 55% in size
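Luminescent ATP content (CellTiter-Glo) served as the growth readout. Knockout chicken DT40 cells expressing human TDP1 were exposed to compounds without camptothecin for a minimum 48 hr at 37 °C.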
ELG1 FLuc counter: luciferase inhibition in cell-free luciferin readout for ELG1 hits; shares compounds with ELG1 repair inh; cell-free firefly luciferase luminescence counter-screen, ViewLux; Potency, µM (highest dose often 46.1 µM), without a hit: at the highest dose activity change, negative = inhibition, usual class: inhibitors; 350 tested, 3% active; AID 624247
ELG1 Luc conf: human ELG1 repair inhibition, luciferase-tagged ELG1 confirmation | shares compounds with ELG1 repair inh | HEK293T ELG1-luciferase levels, luminescence; cells co-treated with 5-fluorouridine | Potency, µM (top dose mostly 46.1 µM), for inactives: at the top dose activity change, negative = inhibition, actives largely listed as inhibitors | 670 tested, 68% active | AID 624248; further: nearly all actives have a fitted effect of over 55% in size
ELG1-Luc MMS: confirmation of human ELG1 repair inhibitors, MMS stimulated. shares compounds with ELG1 repair inh. HEK293T luciferase-tagged ELG1 level, MMS stimulated. Potency, µM (top dose mostly 46.1 µM), without a hit: top-dose activity change, negative = inhibition, usual class: inhibitors. 670 tested, 53% active. AID 624249; further: nearly all actives have a fitted effect of over 60% in size
ELG1 5-FU: confirmation of ELG1 repair inhibitors: viability with 5FU; shares compounds with ELG1 repair inh; cell viability with 5-FU, ELG1-dependent repair; Potency, µM (series often up to 46.1 µM), without a hit: at the top dose activity change, negative = viability loss, hits mostly cytotoxic; 670 tested, under 10 active; AID 624250;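 further: ELG1-luc HEK293T cells cotreated with 5-fluorouridine at 10 µM final; viability measured 16 h after compound addition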
ELG1 MMS viab: confirmation of ELG1 repair inhibitors: viability with MMS; AID 624251; 670 tested, 33% active; Cell viability with MMS, ELG1-dependent DNA repair; Potency, µM (doses to about 46.1 µM), inactives show at the highest dose activity change, negative = viability loss, actives largely listed as cytotoxic; shares compounds with ELG1 repair inh;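 further: ELG1-luc HEK293T cells co-treated with 10 µM MMS; viability read 16 h after compound addition; nearly all actives have a fitted effect of over 60% in size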
Cell viab unstim: counter-screen for ELG1 repair inhibitors: unstimulated cell viability. shares compounds with ELG1 repair inh. cell viability counter-screen, unstimulated, luminescence. Potency, µM (highest dose often 45.9 µM), for the others: at the top dose activity change, negative = loss of viability, usual class: cytotoxic. 900 tested, 8% active;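 further: compound exposure lasted 16 hours before reading; nearly all actives have a fitted effect of over 55% in size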
FLuc biochem: firefly luciferase inhibition counter-screen. shares compounds with ELG1 repair inh. purified firefly luciferase, luminescence counter-screen. Potency, µM (series often up to 57.5 µM), for the others: at the top dose activity, negative = inhibition, most hits filed as inhibitors. 350 tested, 10% active
Active calls of the source: *; ? = inconclusive; nt = not tested or not shown; [ ] = remark or other dose. The call rests on the fitted dose curve; in most records, active means well fitted curve in the direction sought with a large enough effect; inconclusive means small, poorly fitted or top-dose-only effect, or another doubt; inactive means no such curve, though single readings can be large; an effect the other way counts as inactive or inconclusive. On the % scale 0 is the no-effect control and ±100 the full control effect; potency means the concentration at half of the fitted maximal effect.

SMILES | ELG1 repair inh | VP16 counter | RORg inh | TDP1 cell CPT | 12-LOX inh | TDP1 cell noCPT | ELG1 Luc conf | ELG1-Luc MMS | ELG1 5-FU | ELG1 MMS viab | Cell viab unstim | others
COCCNC(=O)NC(=O)CN(CC(C)C)C1CC1 | nt | nt | nt | nt | -19% | nt | nt | nt | nt | nt | nt
O=C(CSc1nnc(-c2csc3c2CCCC3)o1)Nc1ccccc1 | ? | -29% | -44% | ? | 21% | ? | nt | nt | nt | nt | ? | ELG1 FLuc counter=30%;FLuc biochem=-15%
CC(=O)N(C)c1ccc(/C=C2\C=Cc3ccccc32)cc1 | nt | nt | nt | 6.3µM* | nt | 7.1µM* | nt | nt | nt | nt | ? | ELG1 FLuc counter=71%;FLuc biochem=0.23µM*
COc1ccc(-c2cc(C(F)F)n3ncc(C(=O)Nc4cccc(S(=O)(=O)N5CCOCC5)c4)c3n2)cc1 | 3.7µM* | -24% | -13% | -6% | -4% | ? | ? | 22% | 12% | -5% | -13%
COc1cccc(/C=N/n2c(-c3cc(C)[nH]n3)n[nH]c2=S)c1 | 15% | -14% | -48% | 6% | ? | ? | nt | nt | nt | nt | nt
N#CCCn1cc(C(=O)Nc2ccc(F)cc2)c(-c2cccs2)n1 | nt | nt | nt | nt | -11% | nt | nt | nt | nt | nt | nt
Fc1ccc(Nc2nc(-c3ccncc3)nc3ccccc23)cc1F | 1.8µM* | -20% | -18% | nt | -6% | nt | 1.4µM* | ? | ? | -7% | ? | ELG1 FLuc counter=2%;FLuc biochem=4%
CCOC(=O)C1C(=O)CC(C)(O)C(C(=O)OCC)C1c1ccc(N(CC)CC)cc1 (configuration not stated) | -17% | -5% | 17% | -22% | 0% | ? | nt | nt | nt | nt | nt
CCc1ccccc1OCC(=O)Nc1cc(S(=O)(=O)N(CC)CC)ccc1N1CCOCC1 | 2.6µM* | nt | nt | 21µM* | 42% | 16µM* | 4.4µM* | 20% | ? | -3% | ?
